According to PubChem BioAssay:
For part of these data: Results with a measured potency or affinity are listed apart. Calls of active or inactive are those of the source. Unless noted, how the calls were made is not given here.

Legend:
[1] = antimalarial activity against Dd2 strain (AID 2302;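 active means growth inhibition above 50% at the single 2 µM test dose, taken to imply half-maximal potency below 2 µM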;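 further: 0% = DMSO untreated growth and 100% = chloroquine plus artemisinin killed control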); conditions: P. falciparum Dd2 in RBCs, LDH growth readout, 72 h; at 2 µM; hits give high values
[2] = human hepatoma cell viability loss – ATP luminescence, cytotoxicity control for P. falciparum antimalarial project, primary screen (AID 2303;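 active means inhibition above 50%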;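 further: 0% = DMSO wells and 100% = digitonin-killed cells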); conditions: HepG2 viability, 24-48 h, at 10 µM, hits give high values
[3] = target: L-lactate dehydrogenase (Plasmodium falciparum (isolate CDC / Honduras)) (UniProt Q27743); assay: PfLDH activity inhibition – cell lysate, 3D7 strain, counter-screen for P. falciparum growth inhibition project (AID 2304);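 further: 0% = vehicle and 100% = reference inhibitor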; conditions: P. falciparum 3D7 crude extract, LDH APAD/NBT absorbance; at 2 µM; hits give high values
[4] = inhibition of 3D7 malaria parasite growth – strain 3D7 (AID 2306);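 further: 0% = DMSO wells and 100% = chloroquine plus artemisinin control wells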; conditions: P. falciparum 3D7 erythrocytic growth, LDH absorbance, 72 h; at 2 µM; hits give high values
[5] = target: Calcium-dependent protein kinase 1 (Plasmodium falciparum (isolate 3D7)) (UniProt P62344); assay: PfCDPK1 kinase inhibitors, biochemical, TCAMS library (AID 1159585; cut-off not given, nearly all actives have IC50 up to about 0.98 µM;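 further: inhibitors leave more ATP so luminescence rises with inhibition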); conditions: recombinant PfCDPK1, Kinase-Glo ATP depletion luminescence
[6] = target: Plasmodium falciparum protein kinase 6 (PK6, PF3D7_1337100) (UniProt Q8IDW1); assay: PfPK6 kinase inhibitors, biochemical, TCAMS library (AID 1159586); conditions: recombinant PfPK6, Kinase-Glo ATP depletion luminescence
[7] = target: Protein kinase 7 (PK7), Plasmodium falciparum 3D7 (PF3D7_0213400) (UniProt Q7YTF7); assay: inhibition of Plasmodium PK7 catalytic activity – biochemical, TCAMS antimalarial set, Kinase-Glo luminescence (AID 1159587); conditions: recombinant PfPK7, Kinase-Glo ATP depletion luminescence
[8] = target: Calcium-dependent protein kinase 4 (Plasmodium falciparum (isolate 3D7)) (UniProt Q8IBS5); assay: PfCDPK4 kinase inhibitors, biochemical, TCAMS library (AID 1159588; cut-off not given, nearly all actives have IC50 up to about 0.91 µM); conditions: recombinant PfCDPK4, Kinase-Glo ATP depletion luminescence
Calcium-dependent protein kinase 4 (Plasmodium falciparum (isolate 3D7)), sequence (Q8IBS5 whole entry, looked up): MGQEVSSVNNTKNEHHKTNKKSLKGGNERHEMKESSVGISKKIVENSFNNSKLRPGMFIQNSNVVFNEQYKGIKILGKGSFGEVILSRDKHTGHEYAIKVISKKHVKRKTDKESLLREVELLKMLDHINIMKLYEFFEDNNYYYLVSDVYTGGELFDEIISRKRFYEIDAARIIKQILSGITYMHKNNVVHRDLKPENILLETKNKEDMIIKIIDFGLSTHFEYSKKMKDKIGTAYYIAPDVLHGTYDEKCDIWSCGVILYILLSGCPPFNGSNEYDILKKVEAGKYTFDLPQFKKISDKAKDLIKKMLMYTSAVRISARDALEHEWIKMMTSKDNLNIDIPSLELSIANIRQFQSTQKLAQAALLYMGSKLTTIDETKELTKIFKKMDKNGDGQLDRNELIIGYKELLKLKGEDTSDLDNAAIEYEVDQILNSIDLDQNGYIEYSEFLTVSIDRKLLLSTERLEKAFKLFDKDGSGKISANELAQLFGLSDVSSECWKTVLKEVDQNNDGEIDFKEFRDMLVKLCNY

Plasmodium falciparum protein kinase 6 (PK6, PF3D7_1337100), sequence (Q8IDW1 1-305): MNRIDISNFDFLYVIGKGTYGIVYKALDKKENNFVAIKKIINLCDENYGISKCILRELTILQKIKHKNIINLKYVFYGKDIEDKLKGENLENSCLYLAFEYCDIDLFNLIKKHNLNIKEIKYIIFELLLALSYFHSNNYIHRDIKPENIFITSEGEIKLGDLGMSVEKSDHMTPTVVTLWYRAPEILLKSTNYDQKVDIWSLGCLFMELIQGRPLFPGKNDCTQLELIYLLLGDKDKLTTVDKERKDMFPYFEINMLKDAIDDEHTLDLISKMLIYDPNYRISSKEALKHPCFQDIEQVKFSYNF
L-lactate dehydrogenase (Plasmodium falciparum (isolate CDC / Honduras)), sequence (Q27743 whole entry, looked up): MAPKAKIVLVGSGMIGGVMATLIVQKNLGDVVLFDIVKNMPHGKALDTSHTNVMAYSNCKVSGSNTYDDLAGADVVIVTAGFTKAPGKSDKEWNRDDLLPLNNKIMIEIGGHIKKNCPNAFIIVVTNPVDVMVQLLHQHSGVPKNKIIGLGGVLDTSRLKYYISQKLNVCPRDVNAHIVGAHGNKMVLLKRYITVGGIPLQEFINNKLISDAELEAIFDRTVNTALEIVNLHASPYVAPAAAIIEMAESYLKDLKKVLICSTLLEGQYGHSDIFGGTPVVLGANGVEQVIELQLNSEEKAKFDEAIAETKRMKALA
Protein kinase 7 (PK7), Plasmodium falciparum 3D7 (PF3D7_0213400), sequence (Q7YTF7 1-343): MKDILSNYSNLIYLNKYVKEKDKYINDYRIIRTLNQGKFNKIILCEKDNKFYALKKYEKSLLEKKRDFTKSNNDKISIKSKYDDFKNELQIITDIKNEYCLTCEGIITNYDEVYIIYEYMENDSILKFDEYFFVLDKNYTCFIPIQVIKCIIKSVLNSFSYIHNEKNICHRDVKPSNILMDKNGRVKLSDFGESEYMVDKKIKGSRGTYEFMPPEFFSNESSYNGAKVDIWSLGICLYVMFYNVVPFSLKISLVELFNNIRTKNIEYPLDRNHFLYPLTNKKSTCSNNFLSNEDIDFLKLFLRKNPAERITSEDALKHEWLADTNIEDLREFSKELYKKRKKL
Calcium-dependent protein kinase 1 (Plasmodium falciparum (isolate 3D7)), sequence (P62344 whole entry, looked up): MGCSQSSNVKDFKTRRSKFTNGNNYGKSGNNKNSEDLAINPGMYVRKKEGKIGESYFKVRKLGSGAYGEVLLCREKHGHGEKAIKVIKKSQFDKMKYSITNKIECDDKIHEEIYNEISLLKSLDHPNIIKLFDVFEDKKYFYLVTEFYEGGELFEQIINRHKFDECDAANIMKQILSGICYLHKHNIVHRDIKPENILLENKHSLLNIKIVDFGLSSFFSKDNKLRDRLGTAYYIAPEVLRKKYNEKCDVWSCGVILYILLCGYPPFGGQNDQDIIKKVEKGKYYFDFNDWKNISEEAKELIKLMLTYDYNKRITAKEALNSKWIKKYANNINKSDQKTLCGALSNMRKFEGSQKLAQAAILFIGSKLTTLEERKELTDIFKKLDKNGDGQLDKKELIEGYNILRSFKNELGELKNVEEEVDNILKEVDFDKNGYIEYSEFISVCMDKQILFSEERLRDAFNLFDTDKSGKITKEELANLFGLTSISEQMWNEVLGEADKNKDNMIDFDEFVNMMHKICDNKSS

Cc1nc(Nc2cc(Cl)ccc2O)nc(Nc2cc(Cl)ccc2O)c1[N+](=O)[O-]
inactive: inhibition [2] -4% | inhibition [3] 3% | outcome [5] | outcome [6] | outcome [7] | outcome [8]
active: growth inhibition [1] 83% | growth inhibition [4] 98%

CCOc1ccc(-c2nc(NC(=O)Cc3cccc(OC)c3)sc2C)cc1
inactive: growth inhibition [1] 28% | inhibition [2] 15% | inhibition [3] 3% | outcome [5] | outcome [6] | outcome [7] | outcome [8]
active: growth inhibition [4] 97%

Cc1nc(C)c(CC(=O)Nc2cccc(-c3cccc(-c4nc5c(C)cccc5[nH]4)c3)c2)s1
inactive: growth inhibition [1] 35% | inhibition [2] 43% | inhibition [3] -6% | outcome [5] | outcome [6] | outcome [7] | outcome [8]
active: growth inhibition [4] 92%

O=C(Nc1cccc(Cl)c1Cl)Nc1ccnc2ccccc12
inactive: growth inhibition [1] 47% | inhibition [2] 31% | inhibition [3] 4% | outcome [5] | outcome [6] | outcome [7] | outcome [8]
active: growth inhibition [4] 100%

Cc1cccc2[nH]c(-c3cccc(-c4ccc(NC(=O)COC(C)C)cc4)c3)nc12
active: growth inhibition [4] 82%
inactive: growth inhibition [1] 11% | inhibition [2] -4% | inhibition [3] 7% | outcome [5] | outcome [6] | outcome [7] | outcome [8]

c1cc(CNCCc2ccncc2)cc(-c2cccc(-c3nc4ccccc4[nH]3)c2)c1
inactive: inhibition [2] 21% | inhibition [3] 1% | outcome [5] | outcome [6] | outcome [7] | outcome [8]
active: growth inhibition [1] 88% | growth inhibition [4] 100%

CCCN(CCC)C(=S)N=Nc1c(O)[nH]c2ccccc12
active: growth inhibition [1] 86% | growth inhibition [4] 97%
inactive: inhibition [2] 28% | inhibition [3] -3% | outcome [5] | outcome [6] | outcome [7] | outcome [8]

CC(C)(C)c1ccccc1SC1=C(O)CC2(CCNCC2)OC1=O
active: growth inhibition [4] 99%
inactive: growth inhibition [1] -4% | inhibition [2] 0% | inhibition [3] 2% | outcome [5] | outcome [6] | outcome [7] | outcome [8]

CCCNc1nc(NCc2c(C)cccc2C)nc(NC(C)(C)C)n1
inactive: inhibition [2] 15% | inhibition [3] 2% | outcome [5] | outcome [6] | outcome [7] | outcome [8]
active: growth inhibition [1] 89% | growth inhibition [4] 91%

COc1ccc2nccc([C@@H](O)CN3CCC(NCc4cc5c(Cl)cc(Cl)cc5[nH]4)CC3)c2c1
active: growth inhibition [1] 86% | inhibition [2] 93% | growth inhibition [4] 101%
inactive: inhibition [3] 4% | outcome [5] | outcome [6] | outcome [7] | outcome [8]

Cc1ccccc1OCCCN1CCN(CC(c2ccc(F)cc2)N2CCN(C(C)C)CC2)CC1 (configuration not stated)
inactive: inhibition [2] 20% | inhibition [3] 2% | outcome [5] | outcome [6] | outcome [7] | outcome [8]
active: growth inhibition [1] 64% | growth inhibition [4] 99%

Oc1ccc(CCNc2nc(NCc3ccccc3-c3ccccc3)nc(N3CCCNCC3)n2)cc1
inactive: growth inhibition [1] 20% | inhibition [2] 26% | inhibition [3] -5% | outcome [5] | outcome [6] | outcome [7] | outcome [8]
active: growth inhibition [4] 95%

Cc1cccc2[nH]c(-c3cccc(-c4cccc(NC(=O)NCc5cccc(F)c5)c4)c3)nc12
active: growth inhibition [4] 98%
inactive: growth inhibition [1] 32% | inhibition [2] 11% | inhibition [3] -2% | outcome [5] | outcome [6] | outcome [7] | outcome [8]

CC(=O)Nc1cc(C(=O)Nc2cccc(-c3cccc(-c4nc5ccc(C(F)(F)F)cc5[nH]4)c3)c2)ccc1C
active: inhibition [2] 56% | growth inhibition [4] 97%
inactive: growth inhibition [1] 43% | inhibition [3] -4% | outcome [5] | outcome [6] | outcome [7] | outcome [8]

COc1ccccc1N1CCN(c2cccc3c2nc(-c2cncc(C#N)c2)n3CCNCc2ccccc2)CC1
active: growth inhibition [1] 81% | growth inhibition [4] 101%
inactive: inhibition [2] -8% | inhibition [3] 3% | outcome [5] | outcome [6] | outcome [7] | outcome [8]

c1ccc(C2CCC(N3CCC(N4CCN(c5ccccc5)CC4)CC3)CC2)cc1 (configuration not stated)
active: growth inhibition [4] 97%
inactive: growth inhibition [1] 34% | inhibition [2] 6% | inhibition [3] -3% | outcome [5] | outcome [6] | outcome [7] | outcome [8]

Cc1cc(N)c2cc(NC(=O)/C=C/c3ccccc3Cl)ccc2n1
inactive: inhibition [3] -2% | outcome [5] | outcome [6] | outcome [7] | outcome [8]
active: growth inhibition [1] 98% | inhibition [2] 81% | growth inhibition [4] 100%

CCOc1ccccc1[C@H]1[C@H](C(=O)C(C)(C)C)N2c3ccc(Br)cc3C=CC2C12C(=O)c1ccccc1C2=O (some centres not stated)
active: growth inhibition [1] 94% | growth inhibition [4] 95%
inactive: inhibition [2] 17% | inhibition [3] 1% | outcome [5] | outcome [6] | outcome [7] | outcome [8]

COc1cc(CNc2ccc(N3CCCC3)cc2)cc(Cl)c1OC
inactive: inhibition [2] 41% | inhibition [3] 1% | outcome [5] | outcome [6] | outcome [7] | outcome [8]
active: growth inhibition [1] 94% | growth inhibition [4] 100%

CC(=O)Nc1ccc(CNC2Cc3ccc(-c4ccc(Cl)c(Cl)c4)cc3C2)cc1 (configuration not stated)
inactive: growth inhibition [1] 7% | inhibition [2] 49% | inhibition [3] -3% | outcome [5] | outcome [6] | outcome [7] | outcome [8]
active: growth inhibition [4] 89%

O=C(NCC1CCN(CCN2CCC(c3cn(CCO)c4ccccc34)CC2)CC1)c1ccc(-c2ccc(C(F)(F)F)cc2)cc1
inactive: inhibition [3] 0% | outcome [5] | outcome [6] | outcome [7] | outcome [8]
active: growth inhibition [1] 100% | inhibition [2] 100% | growth inhibition [4] 101%

O=C(CCCCCNC(=O)c1ccc(O)c(-c2ccc(Cl)c(Cl)c2)c1)NC1CCCCCC1
active: growth inhibition [4] 92%
inactive: growth inhibition [1] 3% | inhibition [2] -4% | inhibition [3] 2% | outcome [5] | outcome [6] | outcome [7] | outcome [8]

Oc1c(C(Nc2nc3ccccc3s2)c2ccccc2)ccc2cccnc12 (configuration not stated)
inactive: inhibition [2] 45% | inhibition [3] -4% | outcome [5] | outcome [6] | outcome [7] | outcome [8]
active: growth inhibition [1] 83% | growth inhibition [4] 95%

COc1ccc(CCNCCCCNCCc2ccc(OC)c3ccccc23)c2ccccc12
inactive: growth inhibition [1] 33% | inhibition [3] -1% | outcome [5] | outcome [6] | outcome [7] | outcome [8]
active: inhibition [2] 100% | growth inhibition [4] 100%

COc1ccc2nccc([C@@H](O)CN3CCC(NCc4cc5cccc(O)c5[nH]4)CC3)c2c1
active: growth inhibition [4] 101%
inactive: growth inhibition [1] 35% | inhibition [2] -10% | inhibition [3] -6% | outcome [5] | outcome [6] | outcome [7] | outcome [8]

O=C(NCCCN(Cc1ccc(F)cc1)c1ccccn1)C(c1cc2ccccc2o1)N1CCN(C(c2ccccc2)c2ccccc2)CC1 (configuration not stated)
inactive: inhibition [2] 14% | inhibition [3] 1% | outcome [5] | outcome [6] | outcome [7] | outcome [8]
active: growth inhibition [1] 53% | growth inhibition [4] 97%

NC1=NC(c2ccccc2)(c2ccccc2)C(=O)N1CCCCc1ccccc1
active: growth inhibition [1] 81% | growth inhibition [4] 96%
inactive: inhibition [2] 14% | inhibition [3] -2% | outcome [5] | outcome [6] | outcome [7] | outcome [8]

CS(=O)(=O)Nc1cccc(-c2cnc3[nH]cc(-c4ccc(C(=O)O)cc4)c3c2)c1
active: growth inhibition [1] 82% | growth inhibition [4] 98%
inactive: inhibition [2] -11% | inhibition [3] 0% | outcome [5] | outcome [6] | outcome [7] | outcome [8]

CC(C)CCNC(=O)C1Cc2c([nH]c3cc(Br)ccc23)C2(CCN(CCc3ccccc3)CC2)N1 (configuration not stated)
inactive: growth inhibition [1] 48% | inhibition [2] 14% | inhibition [3] -1% | outcome [5] | outcome [6] | outcome [7] | outcome [8]
active: growth inhibition [4] 97%

Nc1nc2c(cnn2CCCCCCCP(=O)(O)O)c(=O)[nH]1
active: growth inhibition [1] 91% | growth inhibition [4] 94%
inactive: inhibition [2] -3% | inhibition [3] 4% | outcome [5] | outcome [6] | outcome [7] | outcome [8]

Cc1nnsc1C(=O)Nc1cccc(-c2cccc(-c3nc4c(C)cccc4[nH]3)c2)c1
inactive: inhibition [2] 22% | inhibition [3] 4% | outcome [5] | outcome [6] | outcome [7] | outcome [8]
active: growth inhibition [1] 80% | growth inhibition [4] 99%

O=C(CC1NC(=O)c2ccccc21)Nc1ccc(-c2cccc(-c3nc4ccc(C(F)(F)F)cc4[nH]3)c2)cc1 (configuration not stated)
active: inhibition [2] 69% | growth inhibition [4] 95%
inactive: growth inhibition [1] 36% | inhibition [3] -4% | outcome [5] | outcome [6] | outcome [7] | outcome [8]

CCC[C@@H]([C@@H](CC1CCCCC1)C(=O)N[C@H](C(=O)Nc1nccs1)C(C)(C)SCCNC(=O)OCc1ccccn1)N(O)C=O
active: growth inhibition [1] 96% | growth inhibition [4] 99%
inactive: inhibition [2] 17% | inhibition [3] -5% | outcome [5] | outcome [6] | outcome [7] | outcome [8]

CN1CCN(CCCN(C(=O)Nc2cc(C(F)(F)F)cc(C(F)(F)F)c2)c2ccccc2Cc2ccccc2)CC1
active: growth inhibition [1] 92% | growth inhibition [4] 89%
inactive: inhibition [2] 35% | inhibition [3] 0% | outcome [5] | outcome [6] | outcome [7] | outcome [8]

Fc1ccc(CNc2ncc(-c3ccsc3)c(-c3nccs3)n2)cc1
active: growth inhibition [1] 77% | growth inhibition [4] 94%
inactive: inhibition [2] 7% | inhibition [3] -2% | outcome [5] | outcome [6] | outcome [7] | outcome [8]

O=C(/C=C/c1ccc(Cl)cc1Cl)N1CCC(CCN2CCC(c3c[nH]c4ccccc34)CC2)CC1
active: inhibition [2] 94% | growth inhibition [4] 98%
inactive: growth inhibition [1] 37% | inhibition [3] -6% | outcome [5] | outcome [6] | outcome [7] | outcome [8]

O=C(Nc1ccc(F)cc1F)NC1CCN(CCCCCNC(=O)[C@@H]2C[C@H]2c2ccc(Cl)c(Cl)c2)CC1
active: growth inhibition [4] 100%
inactive: growth inhibition [1] 32% | inhibition [2] 41% | inhibition [3] 1% | outcome [5] | outcome [6] | outcome [7] | outcome [8]

COc1ccc(OCC(=O)Nc2nc(-c3ccc(OC)cc3)c(C)s2)cc1
active: growth inhibition [1] 87% | growth inhibition [4] 100%
inactive: inhibition [2] -3% | inhibition [3] -6% | outcome [5] | outcome [6] | outcome [7] | outcome [8]

CC(C)(C)c1cc(N=NC(=O)c2ccncc2)cc(C(C)(C)C)c1O
inactive: inhibition [2] 47% | inhibition [3] 1% | outcome [5] | outcome [6] | outcome [7] | outcome [8]
active: growth inhibition [1] 99% | growth inhibition [4] 99%
